Data reported in PubChem BioAssay (NCI).
The panel holds about 79,000 compounds, 15% with a hit somewhere; the sample as a whole holds those more often. Values without a mark were called inactive. The source made the active and inactive calls. No stated cut-off is given here; in the data, active means growth inhibition above about 70%; inactive means the rest.

How the values were obtained:
[1] = NCI Yeast Anticancer Drug Screen. Data for the rad50 strain (AID 155);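 further: 0% = growth of vehicle-only cultures of the same strain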; conditions: S. cerevisiae rad50 strain growth inhibition; at 50.0 µM; stronger effect = higher value
In short: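 Cells are treated with compound, grown, and their growth is then scored against vehicle-only cultures of the same repair-deficient yeast strain.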

[2] = NCI Yeast Anticancer Drug Screen. Data for the mec2-1 strain (AID 157); conditions: S. cerevisiae mec2-1 strain, at 50.0 µM, stronger effect = higher value
In short: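 Strain: mec2-1 (DNA repair/cell cycle alteration). Compound exposure, then growth measured; inhibition expressed relative to vehicle.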

[3] = NCI Yeast Anticancer Drug Screen. Data for the sgs1 mgt1 strain (AID 161);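 further: 0% = growth of cultures given vehicle only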; conditions: S. cerevisiae sgs1 mgt1 strain, at 50.0 µM, stronger effect = higher value
In short: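 Genetically altered yeast, compound exposure, growth inhibition relative to vehicle.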

[4] = NCI Yeast Anticancer Drug Screen. Data for the cln2 rad14 strain (AID 165);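 further: 0% = growth equal to vehicle treated cultures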; conditions: S. cerevisiae cln2 rad14 strain, at 50.0 µM, stronger effect = higher value
In short: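 Compounds are applied to the cln2 rad14 yeast strain, and growth is then compared with that of vehicle-treated cultures to give inhibition.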

[5] = NCI Yeast Anticancer Drug Screen. Data for the bub3 strain (AID 167); conditions: S. cerevisiae bub3 mutant strain, at 50.0 µM, stronger effect = higher value
In short: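 Part of a panel of yeast mutants defective in DNA damage repair or cell cycle regulation. Each strain is grown with compound, and inhibition is calculated relative to solvent-treated cultures.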

[6] = NCI Yeast Anticancer Drug Screen. Data for the mlh1 rad18 strain (AID 175); conditions: S. cerevisiae mlh1 rad18 strain growth inhibition; at 50.0 µM; stronger effect = higher value
In short: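 Read-out is yeast growth inhibition, calculated against vehicle-only controls. The compound was applied to a strain engineered with DNA damage repair alterations.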

Compound | growth inhibition [1] | growth inhibition [2] | growth inhibition [3] | growth inhibition [4] | growth inhibition [5] | growth inhibition [6]
COC(=O)CC(=O)C=P(c1ccccc1)(c1ccccc1)c1ccccc1 | -3.2% | -4.15% | -3.15% | 6.3% | -17.5% | -2.15%
CCN(CC)CCCOC(c1ccccc1)c1ccc(Cl)cc1 (stereo not given) | 17.8% | 16.9% | 46.5% | 41.9% | 1.1% | 26.1%
CC(C)(C)COc1ccc2c(c1)C1=NC2=NC2=NC(=NC3=NC(=NC4=NC(=N1)c1ccc(OCC(C)(C)C)cc14)c1ccc(OCC(C)(C)C)cc13)c1ccc(OCC(C)(C)C)cc12 | 12.8% | 1.1% | -10.1% | -14.6% | -5.45% | 18.4%
COC(=O)C(N)CSCSC (stereo not given) | -12.8% | 13% | 3.7% | -44% | -13.8% | -5.65%
CNC1C(=O)C(C)C(O)(C(CC(C)C(O)/C=C/C=C/CNC(=O)C(C)(C)C(O)\C(C)=C/C=C\C=C\Cc2cnc(C)o2)OC)C12C(=O)OC2COC (stereo not given) (tested in a mixture with another compound) | 2.6% | -22.1% | -7.75% | 2.95% | 12.9% | 6.35%
COC(=O)NC(CI)c1ccccc1 (stereo not given) | 14.7% | -5.8% | 7.55% | 8.85% | -6.35% | 23.9%
CCC/C(=C(\C)c1ccccc1)c1ccccc1 | 46.1% | 33.6% | 37.7% | 14.1% | -11.5% | 33.3%
O=[N+]([O-])c1ccc(S(=O)(=O)c2ccc(NCN3CCCCC3)cc2)cc1 | 25.1% | 6.2% | 26.9% | -3.95% | 13.7% | 17.6%
Cc1ccc(S(=O)(=O)NNCCC#N)cc1 | -5% | 6.05% | -4.35% | -0.15% | -4.9% | 7.75%
Cc1onc(-c2c(Cl)cccc2Cl)c1C(=O)SC1=NC(C)N2C(SC(=O)c3c(-c4c(Cl)cccc4Cl)noc3C)=NC(C)N12 (stereo not given) | 26.6% | 7.4% | 11.3% | 11.7% | 18.6% | 16.6%
Cc1ccc(NC(=O)Oc2ccc3ccccc3c2)cc1NC(=O)Oc1ccc2ccccc2c1 | 1.35% | -19.4% | -4.45% | -86.5% | 4.9% | -1.85%
CC(C)CCCC(C)C1CCC2C3CCC4CC(N5CCCCC5)CCC4(C)C3CCC12C (stereo not given) | 5.5% | -9.6% | -16.1% | -20.8% | 4.55% | 17.1%
O=C(O)CSCC(=O)c1ccccc1 | -2.1% | -16.4% | -43.2% | -29.1% | -53.4% | -16.6%
CC1(C)CC(N2CCN(C3CC(C)(C)NC(C)(C)C3)CC2)CC(C)(C)N1 | -12.7% | -19.6% | -18.8% | -8.3% | -14.2% | -29.6%
C=CCNC(=S)/N=C\c1c(C)[nH]n(-c2ccccc2)c1=O | -23.8% | -27.2% | -24.6% | -17.6% | -17.6% | -5.7%
Cc1ccc(N=C(c2ccccc2)c2ccc([N+](=O)[O-])cc2)cc1 | -16.6% | -7.05% | -21.7% | -26.9% | 21.4% | -11.8%
O=C(O)C(CS)NC1CC(=O)N(Cc2ccccc2)C1=O (stereo not given) | 1.95% | 9.8% | 18.6% | -19.3% | -1.55% | -8.25%
NC12CC3CC(C1)CC(C(=O)O)(C3)C2 | 1.65% | 3.05% | -2.75% | 3.45% | 6.7% | -7.1%
CCOC(=O)C1(Cc2ccccc2)Cc2ccccc2C1=O (stereo not given) | 7.75% | 29.9% | 79% (active) | 62.1% | 73.7% (active) | 63.5%
NCCCCC(N)C(=O)NC1C(CO)OC(n2cnc3c(N)ncnc32)C1O (stereo not given) | 31.9% | 13.2% | 7.55% | 14.3% | 5.75% | 30.1%

Compound | growth inhibition [1] | growth inhibition [2] | growth inhibition [3] | growth inhibition [4] | growth inhibition [5] | growth inhibition [6]
O=c1/c(=C/c2ccccc2O)sc2nc3ccccc3n12 | 9.65% | -42.2% | 18.9% | 15% | 10.4% | 20.9%
COc1ccc(C2C3=C(CCCC3=O)N(c3ccccc3)C3=C2C(=O)CCC3)cc1 | -67% | -18.4% | 3.3% | 19.9% | 7.4% | -27.5%
COCCCC(NC(=O)C(CC(C)C)NC(=O)OCc1ccc(OC)cc1)C(N)=O (stereo not given) | -12.9% | -21.4% | -22.9% | 4.2% | -12.1% | 4.2%
COc1cc2c(C)cc(O)cc2c2cc(O)c(C)cc12 | 22.6% | -1.55% | -10.3% | -5.9% | -9.9% | 91.8% (active)
CC(C)(O)CCc1ccccc1 | -7.75% | -29.3% | -14.2% | 14.8% | -19.3% | 6.6%
CC1=NC(C(=O)O)CC1C (stereo not given) | 1.15% | 4% | -5.35% | -7.7% | 1.45% | -1.3%
O=[N+]([O-])c1ccc(N/N=C2/CC3=C2CCCCCCCCCC3)c([N+](=O)[O-])c1 | -6.35% | -4.95% | 11% | -14.2% | -2.15% | -13.4%
CC[n+]1ccnc2ccccc21 | -11.6% | -8% | -1.35% | -7.9% | 11.6% | 14%
COc1ccc(NC(=O)C(=O)c2c(O)c3ccc(O)cc3oc2=O)c([N+](=O)[O-])c1 | 14.4% | 9.95% | 1% | 3.95% | -2.85% | -6.1%
NC(=O)C1=Cc2cccn2-c2ccccc2S1 | 3.45% | -2.1% | -2.75% | -16.6% | 2.1% | 0.8%
CC1(C)OC(=O)N=C1c1ccc(Cl)cc1 | -20.2% | -10% | -19.8% | 12.5% | -20% | -12.2%
COc1cc2ccccc2ccc1=O | 13.4% | 7.95% | -6.45% | -3.55% | 13.6% | 4.5%
O=[N+]([O-])c1ccc(Cl)c(OCCBr)c1 | 0% | 3.15% | -2.05% | 1.15% | 31.9% | 9%
COC(=O)CSc1n[nH]c(-c2ccccc2)n1 | 1.05% | -7.25% | 7.2% | -1% | 3.4% | -4.3%
CCC(CC)CC(=O)OC/C(=N\Nc1ccc([N+](=O)[O-])cc1[N+](=O)[O-])c1ccc(-c2ccccc2)cc1 | -30.9% | 0.15% | -2.85% | -33.8% | -12.2% | -7%
Cc1cnc(Sc2ncccc2[N+](=O)[O-])nc1 | 33% | 5.75% | 22.8% | 25.6% | -3.1% | 6.7%
Cc1cc(C)c(C(=O)c2cccc(Cl)c2)c(C)c1 | -13% | 4.7% | 5.55% | -56.9% | 34.4% | 22%
COc1ccc(C(=O)c2ccccc2)c(O)c1 | 13.1% | 1.8% | -10.6% | 4.95% | 0.55% | 6.9%
O=C1COc2cccnc2N1 | 12.7% | -2.05% | 19.5% | 2.2% | 14.7% | 14.7%
C[N+]1(CSC(=O)c2ccccc2)CCCCC1 | 1.95% | 11.5% | 12.3% | 1.6% | -9.75% | 24.9%
